The record followed here is PubChem BioAssay AID594 (National Center for Advancing Translational Sciences (NCATS), 2007).

Among all 59,000 compounds or so, about 30 (0.05%) were called active. This is one part of a sample in which actives are shown more often than they occur. Rule as the data show it: active = max dye-equivalent concentration above about 11 nM; inconclusive = between about 1.1 nM and that limit; inactive = weaker than that.

The assay is described as follows: qHTS Assay for Spectroscopic Profiling in Rhodamine Spectral Region. Particulars: Rhodamine-region fluorescence, 547/598 nm, Tris buffer; hits give high values. The text has this: NIH Molecular Libraries Screening Centers Network [MLSCN] NIH Chemical Genomics Center [NCGC] […] Occasionally, the artifactual effect may originate from the compound#s own spectral or other biophysical properties which generally tend to track its assay concentration. Pre-screening/profiling the library with respect to the compounds# spectral properties should help one exclude false positives early on. While the most informative fluorescent profiling data set is obtained by performing a full excitation and emission scan of each well by using a monochromator-based plate reader, such an approach is practical only on a very limited scale as scanning each well requires long time. An alternative approach, applied here, is to perform plate reader scans using selected excitation and emission wavelength pairs to generate a multidimensional relational database that correlates compound concentration and the respective relative fluorescence intensity at a given wavelength set. A standard curve of rhodamine present on each plate as six-point concentration series, was used to compute a normalized fluorescence response, termed dye-equivalent concentration, for each compound at each concentration.
NCGC Assay Protocol Summary: Buffer: 100 mM Tris buffer, pH 8.0 Dye standard plate: The wells in columns 1 through 4 of a Kalypsys polypropylene 1536-well compound plate were filled with standard solutions of fluorophore corresponding to the spectral region of interest. Solutions of rhodamine were placed in the following wells: E1, F1: 3 mM, E2, F2: 300 uM, E3, F3: 30 uM, E4, F4: zero (DMSO), G1, H1: 3 uM, G2, H2: […], G3, H3: 300 nM, G4, H4: zero (DMSO). Assay Steps: Six uL of buffer were dispensed to 1536-well Greiner black plates. Compounds and dye standards (23 nL) were transferred via Kalypsys PinTool. The plates were incubated for 15 min at room temperature, and then read on ViewLux (Perkin-Elmer) High-throughput CCD imager using 547 nm and 598 nm excitation and emission filter set. Keywords: NIH Roadmap, MLSCN, MLI, MLSMR, qHTS, NCGC, Rhodamine , Fluorescent Profiling.
On the technique in general: In qHTS, concentration-response curves come from the screen itself.
On to `O=C(C1CCC(C(=O)N2CCCC2)CC1)N1CCCC1` (stereo not given), for which the max dye-equivalent concentration entry is “inactive”. The value for `Oc1ccc(Cn2cc[nH]c2=S)cc1` was “inactive”; that for `COc1ccc(C(CNC(=O)c2cccnc2SC)N2CCOCC2)cc1` (stereo not given) was “inactive”.

`O=C(Nc1ccc2c(c1)OCCO2)C1CCCN(c2ncccn2)C1` (stereo not given): the max dye-equivalent concentration result was “inactive”.

For the compound `O=C(Nc1nc2cc3c(cc2s1)OCCO3)c1cccc(S(=O)(=O)N2CCOCC2)c1`, the max dye-equivalent concentration entry is “inactive”. The value for `Cc1ccc(C(=O)Nc2ccccc2C(=O)NC2CCCCC2)cc1S(=O)(=O)N1CCOCC1` was “inactive”. Regarding `CCn1c(=O)cc(OCC(=O)NCCCN2CCN(c3cccc(Cl)c3)CC2)c2ccccc21`, the max dye-equivalent concentration entry was “inactive”. In the case of `O=C(O)c1c(Br)c(Br)c(Br)c(Br)c1C1c2ccc(O)cc2Oc2cc(O)ccc21`, the max dye-equivalent concentration was 11 nM (active). The value for `C[C@]1(O)CC[C@H]2[C@H]3CC=C4N5CCN=C5CC[C@@]4(C)[C@H]3CC[C@@]21C` was “inactive”; that for `CCOc1ccccc1/C=c1\sc2nc(-c3ccco3)nn2c1=O` was “inactive”. The result for `CN(C)c1ncc2nc(-c3ccc(F)cc3)c(=O)n(Cc3ccc(F)cc3)c2n1` reads “inactive”; that for `O=C1OC(NC(=O)c2ccccc2)C(N2CCOCC2)=C1Cl` (stereo not given), “inactive”; that for `C/C(=N\O)C1(C)N(O)C(C)(C)C(c2ccc(Br)cc2)=[N+]1[O-]` (stereo not given), “inactive”. The result for `CC(=O)c1c(C)c[nH]c1C` reads “inactive”.

`Cc1nc2nc(CSc3nc4ccccc4s3)cc(=O)n2[nH]1`: the max dye-equivalent concentration result was “inactive”. As to `C/C(O)=C\c1nc(=O)c2c(C)cc(C)nc2n1-c1ccccc1`, the max dye-equivalent concentration result is “inactive”.

Consider `CCC(C(=O)Nc1ncccn1)(C(F)(F)F)C(F)(F)F`, for which the max dye-equivalent concentration entry is “inactive”. The result for `CCOC(=O)Cc1c(C)nc2c(C#N)c(C)nn2c1C` reads “inactive”. In the case of `COc1ccc2[nH]c3c(=O)n(Cc4ccco4)cnc3c2c1`, the max dye-equivalent concentration result was “inactive”. The result for `Cc1ccc(-n2nc3c(c2NC(=O)c2ccc4c(c2)OCO4)CSC3)c(C)c1` reads “inactive”; that for `CCC(=O)Nc1ccccc1N1CCN(S(C)(=O)=O)CC1`, “inactive”; that for `OCCCNC(c1ccccc1)c1ccc(O)cc1` (stereo not given), “inactive”. Turning to `O=C(CN(CC1CCCO1)C(=O)CNS(=O)(=O)c1ccccc1)NCc1ccccc1` (stereo not given), the max dye-equivalent concentration entry was “inactive”. The result for `CCOC(=O)CN1CC23C=CC(O2)C(C(=O)Nc2ccc(F)cc2)C3C1=O` (stereo not given) reads “inactive”; that for `Nc1nonc1-c1noc(-c2ccc(Br)o2)n1`, “inactive”; that for `CCOP1(=O)C=C(C(C)(C)C)OC1c1ccc(F)cc1` (stereo not given), “inactive”. As to `COc1ccc(C)cc1NC(=O)CSc1nc(SC)ns1`, the max dye-equivalent concentration result is “inactive”. The result for `O=C(Nc1ccon1)c1sc2ccccc2c1Cl` reads “inactive”; that for `Cc1ccc(CN2C(=O)CCC2C(=O)NCCCN2CCCCC2C)cc1` (stereo not given), “inactive”; that for `O=C(c1cc(C(F)(F)F)cc(C(F)(F)F)c1)N1CCC[C@@]2(CCN(c3ccccn3)C2)C1`, “inactive”. Consider `Clc1ccc(Nc2nc(-c3cccs3)cs2)nc1`, for which the max dye-equivalent concentration entry is “inactive”.

`Cn1c(=S)c2[nH]c(SCCCc3ccccc3)nc2n(C)c1=O`: the max dye-equivalent concentration result is “inactive”.

Consider `CC(C)C(=O)N1CCN(CCN=CC2=C(O)CC(c3ccco3)CC2=O)CC1` (stereo not given), for which the max dye-equivalent concentration entry was “inactive”. Consider `CCOC(=O)C1CCCN(Cc2nc(N)nc(Nc3ccc(C)cc3)n2)C1` (stereo not given), for which the max dye-equivalent concentration result was “inactive”.

Regarding `CCc1ccccc1NC(=O)CSc1nnc([C@@H](NC(=O)OC(C)(C)C)C(C)CC)o1` (stereo not given in full), the max dye-equivalent concentration entry is “inactive”.

On to `COc1ccc(CCNC(=O)CN2CCC(n3nnc4cc(F)ccc43)CC2)cc1OC`, for which the max dye-equivalent concentration entry is “inactive”. The value for `C[C@H](CCC(=O)O)[C@H]1CC[C@@H]2[C@H]3CC[C@H]4C[C@H](O)CC[C@@]4(C)[C@@H]3CC[C@@]21C` was “inactive”. As for `Cc1ccc(C)c(S(=O)(=O)N2CC(=O)Nc3ccccc32)c1`, the max dye-equivalent concentration entry is “inactive”. The result for `Cc1cc(N2CCCC2=O)cc(C)c1S(N)(=O)=O` reads “inactive”. For the compound `COc1ccc2c(c1)CCc1c(C(=O)N3CCc4ccccc4C3)noc1-2`, the max dye-equivalent concentration entry is “inactive”. Consider `COc1cc(C2C(C(=O)c3sc(C)nc3C)=C(O)C(=O)N2CCN(C)C)cc(OC)c1OC` (stereo not given), for which the max dye-equivalent concentration entry is “inactive”. The result for `CCOc1ccc(-c2cn(S(=O)(=O)c3cccc4nsnc34)nc2N)cc1` reads “inactive”. The value for `CCn1c(NCCc2ccc(OC)c(OC)c2)nc2c1c(=O)n(C)c(=O)n2C` was “inactive”.

As to `CCC(C)(C)n1nnnc1C(c1cccs1)N1CCN(c2nc3ccccc3s2)CC1` (stereo not given), the max dye-equivalent concentration result was “inactive”. For the compound `CN1CCN(c2ncc3nc(-c4ccc(Cl)cc4)c(=O)n(-c4ccccc4)c3n2)CC1`, the max dye-equivalent concentration entry is “inactive”.

Regarding `CCN(CC)c1ccc2cc(C(=O)O)c(=O)oc2c1`, the max dye-equivalent concentration result was “inactive”. The value for `FC(F)(F)c1ccccc1-c1cc(NCc2ccccc2)ncn1` was “inactive”; that for `O=C(CSc1nnc(-c2ccccc2)o1)N1CCOCC1` was “inactive”; that for `CN(c1ccc(C(=O)N2CCc3ccccc3C2)cc1)S(C)(=O)=O` was “inactive”.

On to `COCCn1c(=O)c(-c2cccs2)nc2cncnc21`, for which the max dye-equivalent concentration result was “inactive”. As to `CCOC(=O)c1cc2cc(C)ccc2[nH]1`, the max dye-equivalent concentration result was “inactive”. Turning to `Cc1noc(C)c1-c1cc(NCc2cccnc2)ncn1`, the max dye-equivalent concentration entry was “inactive”. The result for `Cc1cc(Cl)ccc1OCC(=O)Oc1c(Cl)c(Cl)c(Cl)c(Cl)c1Cl` reads “inactive”.

For the compound `Cc1cc(=O)n2nc(N3CCCC3C(=O)NCCCN3CC(C)CC(C)C3)sc2n1` (stereo not given), the max dye-equivalent concentration entry was “inactive”. The value for `CC1=Nn2c(nnc2-c2ccccc2)SC1` was “inactive”.
